From PubChem BioAssay (Tox21)
Several values for one entry are separate records, joined by “and”; a condition that tells them apart may be missing. Identical values can stand only once. Results filed as inconclusive are left out. A structure can be active in one record and inactive in another. Activity calls are given as the source filed them. Unless noted, the call rests on the fitted dose curve; in most records, active means well fitted curve in the direction sought with a large enough effect in the repeat runs; inconclusive means weak or mixed curves; inactive means no such curve, though single readings can be large; an effect the other way counts as inactive or inconclusive.

Key:
[1] = qHTS assay for small molecule agonists of the p53 signaling pathway (AID 651631; calls by dose curve; further: nearly all actives have a fitted effect of over 15% in size; further: potency means the concentration at half of the fitted maximal effect)
Outline: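 Quantitative high-throughput format: 4,000 p53RE-bla HCT-116 cells/well, 5 h pre-incubation, 16 h compound exposure at 37 °C, 2 h room-temperature substrate step, fluorescence intensity measured.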

[2] = qHTS assay for small molecules that induce genotoxicity in human embryonic kidney cells expressing luciferase-tagged ATAD5 (AID 651632); further: nearly all actives have a fitted effect of over 15% in size
Outline: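 Cells were seeded at 2,000 per well, dosed with compound, and incubated 16 hr at 37C in 5% CO2. Luciferase activity was then quantified after a 30 min room-temperature incubation with Amplite.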

[3] = qHTS assay for small molecule agonists of the p53 signaling pathway - cell viability (AID 651633; calls by dose curve; further: nearly all actives have a fitted effect of over 30% in size; further: potency means the concentration at half of the fitted maximal effect)
Outline: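 Viability counter-read: CellTiter-Glo luminescence (30 min, room temperature) in the same p53RE-bla plates. These plates had been exposed to compounds for 16 h at 37 C.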

[4] = qHTS assay for small molecules that induce genotoxicity in human embryonic kidney cells expressing luciferase-tagged ATAD5 - cell viability (AID 651634; calls by dose curve; further: nearly all actives have a fitted effect of over 25% in size; further: potency means the concentration at half of the fitted maximal effect)
Outline: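 Cells (HEK293T, luciferase-tagged ATAD5) are seeded at 2,000 per well, dosed with compound or DMSO vehicle, and incubated 15.5 hr at 37C and 5% CO2. CellTiter-Fluor is added for 30 min before fluorescence is measured.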

[5] = qHTS assay for small molecule disruptors of the mitochondrial membrane potential - cell viability (AID 720634; calls by dose curve; further: nearly all actives have a fitted effect of over 20% in size; further: potency means the concentration at half of the fitted maximal effect)
Outline: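 Cytotoxicity was measured by ATP quantitation in HepG2 wells that had first been treated with compound for 1 hr and stained with m-MPI dye; CellTiter-Glo incubation was 30 min at room temperature.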

[6] = qHTS assay for small molecule disruptors of the mitochondrial membrane potential (AID 720635); further: potency means the concentration at half of the fitted maximal effect
Outline: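 Mitochondrial membrane potential tracked with Mito-MPS dye, red aggregates (ex 540/em 590 nm) against green monomers (ex 490/em 535 nm). Compound treatment 1 hr at 37C, dye 30 min in HepG2.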

[7] = qHTS assay to test for compound auto fluorescence at 590 nm (red) in HepG2 cells (AID 720674); further: potency means the concentration at half of the fitted maximal effect
Outline: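 Red autofluorescence (Ex/Em 540/590 nm, Rose Bengal sodium equivalents) was measured in HepG2 cells, 2,000 per well in MEM plus 10% FBS, plated overnight at 37 C. Readings were taken 1 hr after adding 23 nL compound or DMSO, at 37 C and 5% CO2.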

[8] = qHTS assay to test for compound auto fluorescence at 535 nm (green) in HepG2 cells (AID 720675); further: potency means the concentration at half of the fitted maximal effect
[9] = qHTS assay to test for compound auto fluorescence at 460 nm (blue) in HEK293 cells (AID 720678)
Outline: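 Auto fluorescence in the blue band was quantified as triamterene equivalency. HEK293 cells were seeded at 2,000/well, dosed after a 4-5 hr attachment, and kept overnight at 37C before the 405/460 nm reading.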

[10] = qHTS assay to test for compound auto fluorescence at 590 nm (red) in HEK293 cells (AID 720679); further: potency means the concentration at half of the fitted maximal effect
Outline: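 Autofluorescence equivalency to Rose Bengal sodium, 540/590nm, in HEK293 cells exposed overnight to 23 nL compound per well.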

[11] = qHTS assay to test for compound auto fluorescence at 535 nm (green) in HEK293 cells (AID 720680); further: potency means the concentration at half of the fitted maximal effect
[12] = qHTS assay to test for compound auto fluorescence at 460 nm (blue) in HEK293 cell free culture (AID 720681)
Outline: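 Blue fluorescence (Ex 405/Em 460 nm, triamterene-equivalent) was read immediately after pin transfer of compound or DMSO into medium (DMEM, 10% FBS) without cells.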

[13] = qHTS assay to test for compound auto fluorescence at 535 nm (green) in HEK293 cell free culture (AID 720682); further: potency means the concentration at half of the fitted maximal effect
Outline: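 Measurement is a direct plate read of green fluorescence (485 nm in, 535 nm out) after compound addition to serum-supplemented DMEM lacking cells, with fluorescein used to express intensities.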

[14] = qHTS assay to test for compound auto fluorescence at 590 nm (red) in HEK293 cell free culture (AID 720683); further: potency means the concentration at half of the fitted maximal effect
Outline: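 Red-channel autofluorescence of compounds in culture medium (DMEM, 10% FBS), no cells, measured at 540/590 nm. Rose Bengal sodium is the reference fluorophore for equivalence.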

[15] = qHTS assay to test for compound auto fluorescence at 590 nm (red) in HepG2 cell free culture (AID 720684); further: potency means the concentration at half of the fitted maximal effect
Outline: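 No cells present: MEM + 10% FBS only. Compound pinned in, red label read (540/590 nm). Activity = fluorescence equivalent to Rose Bengal sodium.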

[16] = qHTS assay to test for compound auto fluorescence at 460 nm (blue) in HepG2 cell free culture (AID 720685)
Outline: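 Cell-free plates of MEM plus 10% FBS received 23 nL compound or DMSO vehicle; blue-channel (405/460 nm) intensity scored against triamterene as reference fluorophore.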

[17] = qHTS assay to test for compound auto fluorescence at 535 nm (green) in HepG2 cell free culture (AID 720686); further: potency means the concentration at half of the fitted maximal effect
[18] = qHTS assay to test for compound auto fluorescence at 460 nm (blue) in HepG2 cells (AID 720687)
Outline: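 Blue-channel autofluorescence (Ex/Em 405/460 nm, triamterene-equivalent) was measured after 1 hr compound exposure at 37 C, 5% CO2. Cells were HepG2, plated overnight at 37 C in MEM plus 10% FBS.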

[19] = target: Glucocorticoid receptor (Homo sapiens) (UniProt P04150); experiment: qHTS assay to identify small molecule agonists of the glucocorticoid receptor (GR) signaling pathway (AID 720691; active means well fitted activation curve with a large enough effect in the signal ratio in the repeat runs, not every such curve was filed as active; the % refers to the signal ratio; further: potency means the concentration at half of the fitted maximal effect)
Sequence of Glucocorticoid receptor (Homo sapiens) (P04150 whole entry, looked up): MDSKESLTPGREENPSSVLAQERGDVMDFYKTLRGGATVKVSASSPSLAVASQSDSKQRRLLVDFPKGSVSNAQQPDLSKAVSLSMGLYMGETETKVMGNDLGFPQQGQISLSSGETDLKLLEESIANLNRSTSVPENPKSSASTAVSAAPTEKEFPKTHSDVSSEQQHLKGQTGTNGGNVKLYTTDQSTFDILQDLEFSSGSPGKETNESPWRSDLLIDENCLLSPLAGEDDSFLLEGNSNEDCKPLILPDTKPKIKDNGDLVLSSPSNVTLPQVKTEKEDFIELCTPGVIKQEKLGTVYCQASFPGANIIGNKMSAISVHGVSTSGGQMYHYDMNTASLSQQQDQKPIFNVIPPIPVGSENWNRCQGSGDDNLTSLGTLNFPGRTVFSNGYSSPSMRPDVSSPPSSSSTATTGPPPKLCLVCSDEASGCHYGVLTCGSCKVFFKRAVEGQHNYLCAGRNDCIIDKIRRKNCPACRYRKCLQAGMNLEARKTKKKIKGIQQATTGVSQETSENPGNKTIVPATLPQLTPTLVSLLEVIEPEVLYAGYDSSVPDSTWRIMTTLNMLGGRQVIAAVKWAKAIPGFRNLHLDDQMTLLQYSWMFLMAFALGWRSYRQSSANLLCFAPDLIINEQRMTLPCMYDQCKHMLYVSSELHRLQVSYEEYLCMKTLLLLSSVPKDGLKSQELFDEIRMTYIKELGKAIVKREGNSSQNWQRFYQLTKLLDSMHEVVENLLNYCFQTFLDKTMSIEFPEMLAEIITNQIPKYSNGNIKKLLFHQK
Outline: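 Steps: seed GR-bla HeLa cells, incubate 4 h at 37 C/5% CO2; pin-transfer DMSO-dissolved compounds; incubate 18 h at 37 C; add LiveBLAzer B/G FRET substrate; after 2 h at room temperature, measure fluorescence.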

[20] = target: Glucocorticoid receptor (Homo sapiens) (UniProt P04150); experiment: qHTS assay to identify small molecule antagonists of the glucocorticoid receptor (GR) signaling pathway (AID 720692; active means well fitted inhibition curve with a large enough effect in the signal ratio in the repeat runs, not every such curve was filed as active; the % refers to the signal ratio; further: potency means the concentration at half of the fitted maximal effect)
Outline: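 Antagonism was scored as loss of dexamethasone-driven (5 nM final) reporter signal in HeLa cells bearing a glucocorticoid response element–beta-lactamase construct, after 18 h compound exposure at 37 C and 2 h FRET substrate loading.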

Measured: Potency
Tags describe the fitted curve by direction and shape or compound fluorescence and quenching.

CCCCNC(=O)NS(=O)(=O)c1ccc(C)cc1
inactive: all assays above

CC1(C)S[C@@H]2[C@H](NC(=O)[C@H](N)c3ccccc3)C(=O)N2[C@H]1C(=O)O
not listed: [5] | [6] | [13] | [19] | [20]
inactive: all other assays above

CNNCc1ccc(C(=O)NC(C)C)cc1
not listed: [2] | [5] | [6]
inactive: all other assays above

COc1ccc2c(c1)c(CC(=O)O)c(C)n2C(=O)c1ccc(Cl)cc1
not listed: [6] | [13] | [20]
inactive: all other assays above

Nc1ccc(O)c([N+](=O)[O-])c1
active: [4] 53.9 µM
not listed: [1] | [6] | [20]
inactive: all other assays above

NC(=O)n1c(O)c(C(=O)c2cccs2)c2cc(Cl)ccc21
active: [1] 5.96 µM | [3] 8.41 µM
not listed: [4] | [6] | [20]
inactive: all other assays above

CC(O)(P(=O)(O)O)P(=O)(O)O
not listed: [1] | [13] | [19] | [20]
inactive: all other assays above

O=C1OC2(c3ccccc31)c1cc(Br)c(O)c(Br)c1Oc1c2cc(Br)c(O)c1Br
inactive: [2] | [3] | [5] | [9] | [12] | [16] | [18]
active: [4] 21.1 µM and 1.56 µM and 19.9 µM | [7] 3.16 µM and 2.51 µM | [8] 12.6 µM and 4.47 µM and 17.8 µM | [10] 5.01 µM [fluorescent] and 4.47 µM [fluorescent] and 3.55 µM [fluorescent] | [11] 11.2 µM [fluorescent] and 28.2 µM [fluorescent] | [13] 11.2 µM [fluorescent] and 17.8 µM [fluorescent] | [14] 4.47 µM [fluorescent] and 3.55 µM [fluorescent] | [15] 3.16 µM [fluorescent] and 2.82 µM [fluorescent] and 2.51 µM [fluorescent] | [17] 10 µM [fluorescent] and 20 µM [fluorescent]

CC(=O)Nc1c(I)c(NC(C)=O)c(I)c(C(=O)O)c1I
not listed: [1] | [6]
inactive: all other assays above

COc1ccc(OC(F)(F)F)cc1CN[C@H]1CCCN[C@H]1c1ccccc1
not listed: [6] | [13] | [20]
inactive: all other assays above

Cc1cc(C)nc(NS(=O)(=O)c2ccc(N)cc2)n1
not listed: [2] | [6] | [13]
inactive: all other assays above

Nc1c2c(nc3ccccc13)CCCC2
not listed: [1] | [6] | [13] | [19] | [20]
inactive: all other assays above

CCCCCCCCCCCCCCCC[N+](C)(C)Cc1ccccc1
active: [3] 11.9 µM and 35.5 µM and 39.3 µM | [4] 29.8 µM and 79.4 µM | [5] 26.6 µM
not listed: [1] | [6] | [19] | [20]
inactive: all other assays above

NC1CCCCC1
not listed: [1] | [6] | [19] | [20]
inactive: all other assays above

CN1CCc2cccc3c2[C@H]1Cc1ccc(O)c(O)c1-3
not listed: [1]
inactive: all other assays above

O=C1O[C@H]([C@@H](O)CO)C(O)=C1O
not listed: [3] | [6] | [13]
inactive: all other assays above

CCCCOC(=O)c1ccc(O)cc1
active: [6] 23.7 µM and 9.81 µM and 19.3 µM
not listed: [2]
inactive: all other assays above

CCN(CC)C(=O)c1cccc(C)c1
not listed: [1] | [6]
inactive: all other assays above

Cc1cn([C@H]2C=C[C@@H](CO)O2)c(=O)[nH]c1=O
not listed: [1] | [6] | [13] | [19] | [20]
inactive: all other assays above

CN(C)C(=S)SC(=S)N(C)C
active: [6] 2.98 µM and 28 µM and 61.1 µM | [19] 0.448 µM
inactive and 243 nM (active): [3]
not listed: [4] | [20]
inactive: all other assays above

Nc1ccc(S(N)(=O)=O)cc1
not listed: [2] | [6]
inactive: all other assays above

CCCCCCCCCCCC[N+](C)(C)Cc1ccccc1
active: [3] 18.8 µM and 47.6 µM and 29.7 µM | [4] 26.8 µM and 74.5 µM
not listed: [1] | [6] | [19] | [20]
inactive: all other assays above

NC(=O)c1cccnc1
not listed: [6] | [13]
inactive: all other assays above

Oc1ccccc1
not listed: [2] | [6] | [13] | [19] | [20]
inactive: all other assays above

Cn1c(=O)c2c(ncn2C)n(C)c1=O
not listed: [2] | [4] | [6]
inactive: all other assays above

Nc1ccc([N+](=O)[O-])cc1O
active: [4] 54.5 µM | [6] 17.2 µM
not listed: [1] | [20]
inactive: all other assays above

COc1cccc(O)c1O
active: [4] 17.9 µM
not listed: [2] | [6]
inactive: all other assays above

Nc1c(N=Nc2ccc(-c3ccc(N=Nc4cc(S(=O)(=O)O)c5ccccc5c4N)cc3)cc2)cc(S(=O)(=O)O)c2ccccc12
active: [4] 13.3 µM and 27.3 µM | [6] 17.2 µM | [20] 21.3 µM
not listed: [1]
inactive: all other assays above
